Source: PubChem BioAssay (Tox21)
Several values for one entry are separate records, joined by “and”; a condition that tells them apart may be missing. Equal values may be shown once. Records with an inconclusive call do not appear. Where a call stands in place of a potency, no number is given. Unmarked numbers belong to inactive results. Activity calls are given as the source filed them. Calls come from the whole dose curve.

Experiment: qHTS assay to identify small molecule agonists or antagonists of the thyroid stimulating hormone receptor (TSHR) signaling pathway - wild type cell line counter screen (AID 1259384)
Conditions: HEK293 wild type, cAMP HTRF counter-screen; series mostly up to 92.4 µM; cAMP activity change: at the top concentration
From the text: U.S. Tox21 Program National Center for Advancing Translational Sciences [NCATS] NIH Chemical Genomics Center [NCGC] U.S. Environmental Protection Agency [EPA] National Institutes of Environmental Health Sciences [NIEHS] National Toxicology Program [NTP] U.S. Food and Drug Administration [FDA] Tox21 Assay Overview: TSHR is the receptor for thyrotropin (thyroid stimulating hormone or TSH), a member of the glycoprotein hormone family. TSH is released by the anterior pituitary gland and is the main regulator of thyroid gland growth and development. Upon binding circulating thyrotropin, a G-protein signal cascade activates adenylyl cyclase and […] cAMP concentration is increased. cAMP is a key second messenger involved extensively in cellular signal transduction pathways associated with the majority of G-protein coupled receptors (GPCRs). The activation of these GPCRs by neurotransmitters, lipids, nucleotides, peptides and hormones results in the activation or the inhibition of plasma membrane-bound adenylate cyclase through heterotrimeric G-proteins. A cell-based TSHR-Hek293 assay can be used to identify TSHR agonists. To eliminate the false positive compounds identified from screening a cell-based TSHR-Hek293 cell line, cAMP assay in a wild type Hek293 cells was used as a counter screening.
Tox21 Assay Protocol Summary: Hek293 cells (wild type) were dispensed at 800 cells/4 uL/well in 1536-well white plates using a Multidrop dispenser. After the assay plates were incubated at a 37 C/5% CO2 incubator for 18 hrs, 23 nL of compounds dissolved in DMSO, positive controls or DMSO only was transferred to the assay plate by a pin tool, followed by 1 ul medium containing Ro20-1724. After 30 min of incubation at room temperature, 2.5 ul/well of cAMP-d2 and 2.5 ul/well of anti-cAMP-cryptate were added respectively into the assay plates using a Flying Reagent Dispenser. The plates were incubated at room temperature for 1 hr. The fluorescence intensity in the plates was measured using an Envision plate reader. Each test compound was measured at 15 concentrations and in triplicates.
Potency is the fitted concentration of half-maximal effect.

| Structure (SMILES) | Potency | cAMP activity change |
| --- | --- | --- |
| C[C@]12CC[C@@H]3c4ccc(O)cc4C[C@@H](CCCCCCCCCS(=O)CCCC(F)(F)C(F)(F)F)[C@H]3[C@@H]1CC[C@@H]2O (stereo not given in full) | inactive |  |
| NC(=O)N/N=C/c1ccc([N+](=O)[O-])o1 | inactive |  |
| CCN(CC)CCOC(=O)c1ccc(N)cc1 |  | -1.39% [at 42.5 µM, hits give high values] |
| CCCCCCCCCCCCCC(=O)OC(C)C | inactive |  |
| COc1ccccc1NC(=O)CC(C)=O |  | -5.31% |
| N[C@@H](Cc1c[nH]c2ccc(O)cc12)C(=O)O | inactive |  |
| NC(N)=NC(N)=NCCc1ccccc1 | inactive |  |
| C#C[C@]1(O)CC[C@H]2[C@@H]3CCc4cc(O)ccc4[C@H]3CC[C@@]21C | inactive |  |
| Cn1cnc2c1c(=O)[nH]c(=O)n2C | inactive |  |
| O=C1CCCCCN1 | inactive |  |
| OC[C@@H](O)[C@@H](O)[C@H](O)[C@H](O)CO | inactive |  |
| OCCCc1ccccc1 | inactive |  |
| O=C1OC(c2ccc(O)cc2)(c2ccc(O)cc2)c2ccccc21 | inactive |  |
| Oc1cccc(O)c1 | inactive |  |
| Cc1c(N(C)CS(=O)(=O)O)c(=O)n(-c2ccccc2)n1C | inactive |  |
| COc1ccc(O)cc1 | inactive |  |
| CCOC(=O)C(C)(C)Oc1ccc(Cl)cc1 | inactive |  |
| CN(C)C=O | inactive |  |
| CC(C)(C)NCC(O)c1ccc(O)c(CO)c1 (stereo not given) | 15.8 nM (active) and 37.6 nM (active) |  |
| CC(C)(C)CC(C)(C)c1ccc(O)c(-n2nc3ccccc3n2)c1 | inactive |  |

| Structure (SMILES) | Potency | cAMP activity change |
| --- | --- | --- |
| COC(=O)C1CCC(C(=O)OC)CC1 (stereo not given) | inactive |  |
| CC(=O)CCC(C)C | inactive |  |
| NC(=O)NO | inactive |  |
| CCCCNC(=O)NS(=O)(=O)c1ccc(N)cc1 | inactive |  |
| CCOCCO | inactive |  |
| NC(=O)OCC(COC(N)=O)c1ccccc1 | inactive |  |
| CC(O)COc1ccccc1 (stereo not given) | inactive |  |
| NC(=O)c1ccc([N+](=O)[O-])cc1Cl | inactive |  |
| CCN1CCCC1=O | inactive |  |
| Cc1cccc(Nc2cc(Cl)nc(SCC(=O)O)n2)c1C | inactive |  |
| CC(C)Cc1ccc(C(C)C(=O)O)cc1 (stereo not given) | inactive |  |
| CC1(C)O[C@@H]2[C@@H](CO[C@@]3(COS(N)(=O)=O)OC(C)(C)O[C@@H]23)O1 | inactive |  |
| CC(=O)OC/C=C(C)/C=C/C=C(C)/C=C/C1=C(C)CCCC1(C)C | inactive |  |
| CCCCCCCCCCCCCCCCCC(=O)OCC(O)CO (stereo not given) | inactive |  |
| COC1=CC(=O)C[C@@H](C)[C@]12Oc1c(Cl)c(OC)cc(OC)c1C2=O | inactive |  |
| COCC(C)N (stereo not given) | inactive |  |
| O=C(O)CCCCC1CCSS1 (stereo not given) | inactive |  |
| C=C(C)OC(C)=O | inactive |  |
| COc1ccccc1O | inactive |  |
| CN(C)Cc1cc(CN(C)C)c(O)c(CN(C)C)c1 | inactive |  |
